The record followed here is PubChem BioAssay AID1032 (The Scripps Research Institute Molecular Screening Center, 2008).

The campaign covered roughly 200,000 compounds. About 670 (0.34%) were called active. Rule as the data show it: active = activation above about 22%; inactive = the rest. For the sample, actives were picked, then their nearest neighbours and some compounds at random.

Sequence of Peroxisome proliferator-activated receptor gamma (Homo sapiens) (P37231 whole entry, looked up, the tested form may be a part): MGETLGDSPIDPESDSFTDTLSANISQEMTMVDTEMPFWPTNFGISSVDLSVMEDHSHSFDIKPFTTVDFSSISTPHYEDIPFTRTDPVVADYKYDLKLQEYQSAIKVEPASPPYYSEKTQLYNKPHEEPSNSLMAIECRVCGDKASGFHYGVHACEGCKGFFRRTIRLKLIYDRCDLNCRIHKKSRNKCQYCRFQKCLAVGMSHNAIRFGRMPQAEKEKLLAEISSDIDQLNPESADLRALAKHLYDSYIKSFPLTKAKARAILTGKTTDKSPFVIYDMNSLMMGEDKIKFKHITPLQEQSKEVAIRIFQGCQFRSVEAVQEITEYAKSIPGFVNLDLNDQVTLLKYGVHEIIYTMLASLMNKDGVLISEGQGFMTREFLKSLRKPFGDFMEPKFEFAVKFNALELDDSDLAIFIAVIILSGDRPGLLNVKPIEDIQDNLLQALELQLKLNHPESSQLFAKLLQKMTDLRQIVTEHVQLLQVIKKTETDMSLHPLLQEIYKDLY

The assay concerns the target Peroxisome proliferator-activated receptor gamma (Homo sapiens) (UniProt P37231). The experiment in a line: compounds enhancing SRC-2 coactivator binding to PPARgamma – biochemical, HTS, primary screen (AID 1032).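 Also: 0% = vehicle and 100% = reference agonist.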 The settings on record: PPARgamma LBD-SRC-2 recruitment, at 8 µM, active compounds read high.
`COc1ccc(O[C@H]2C=C[C@@H](c3ccccc3)O[C@@H]2CO/N=C/C[C@@H]2C=C[C@H](OC(C)=O)[C@@H](COC(C)=O)O2)cc1`: the activation is 1.19% (inactive). Under `NC(=O)CSc1oc(-c2cccs2)nc1S(=O)(=O)c1ccccc1` stands 36.9% (active). As to `CC1=CC=CN2C1=NC(=O)CC2(C)C(=O)N(CC(=O)NC1CCCC1)c1ccccc1C` (centres undefined), the activation is 1.53% (inactive). Under `COc1ccccc1C1/C(=C(/O)c2ccc(C)cc2)C(=O)C(=O)N1Cc1ccco1` (centres undefined) stands -3.88% (inactive); under `COC(=O)c1[nH]c2ccccc2c1NC(=O)CN1CCCc2ccccc21`, -0.25% (inactive); under `CCc1nnc(NS(=O)(=O)c2ccc(N=Cc3c(C)[nH]n(-c4ccc(C)cc4)c3=O)cc2)s1`, 12.6% (inactive). The result for `Cc1ccc(-n2[nH]c(C)c(/C=N/N3C(=O)c4cccc5cccc(c45)C3=O)c2=O)cc1` reads 6.04% (inactive).

As for `CCOC(=O)N/N=C/c1cccnc1`, the activation was 3.1% (inactive). The result for `O=C(Nc1ccc([N+](=O)[O-])cc1)C1CC12CCC2` (centres undefined) reads 18.1% (inactive); that for `O=C(CNS(=O)(=O)c1ccccc1)NCC(=O)OCc1ccccc1F`, -5.13% (inactive).

Take `O=C1OC(/C=C/c2ccccc2)=NC/1=C/c1ccco1`: the activation was 8.63% (inactive). `CN1CCN(CCC(=O)N/N=C/C=C2\N(C)c3ccccc3C2(C)C)CC1`: the activation is 10% (inactive).

As for `CC(C)NC(=O)CSc1ccccc1C(=O)NCc1ccc2c(c1)OCO2`, the activation was -4.93% (inactive). The result for `O=C(OCC1O[C@@H](OC(=O)c2cc(O)c(O)c(O)c2)[C@@H](OC(=O)c2cc(O)c(O)c(O)c2)[C@@H](OC(=O)c2cc(O)c(O)c(O)c2)[C@@H]1OC(=O)c1cc(O)c(O)c(O)c1)c1cc(O)c(O)c(O)c1` (some centres undefined) reads 27.6% (active). The result for `COC(=O)Cn1c(=NC(=O)c2cc(OC)c(OC)c(OC)c2)sc2cc(OC)ccc21` reads -0.43% (inactive). Under `Cc1ccc(-c2nc(C)sc2CC(=O)O)cc1` stands -0.57% (inactive). Consider `O=C(c1nnc(-c2ccc(Cl)cc2)o1)C1CCCC1`, for which the activation was 5.05% (inactive). Under `C=CCn1c(-c2sc(-c3ccccc3)nc2C)n[nH]c1=S` stands 7.03% (inactive); under `O=c1oc(/C=C/c2ccccc2)nc2ccccc12`, -0.23% (inactive); under `CC(=O)c1cccc(CN2CCC(CO)(Cc3ccccc3)CC2)c1`, 4.63% (inactive). The result for `COc1ccc(Cl)cc1C(=O)NCc1cn(C)nc1C` reads 8.12% (inactive); that for `CSc1nc(N)c(C#N)c(-c2ccccc2Cl)c1C#N`, -6.37% (inactive); that for `COc1ccc2c(Cl)c(-c3nnco3)sc2c1`, 22.3% (active). The result for `COCCNC(=O)Cn1cc(C(=O)c2cccs2)c2ccccc21` reads -7.11% (inactive); that for `Cn1c(=O)cc(SCC(=O)N2CCCC2)c2cc(Cl)ccc21`, 61.1% (active); that for `CC(=O)Oc1ccc2c(C)c(CC(C)O)c(=O)oc2c1` (centres undefined), -8.79% (inactive).

As for `COc1cccc(NCCC(=O)c2cccc([N+](=O)[O-])c2)c1`, the activation is 7.36% (inactive). The result for `CN1CCN(S(=O)(=O)c2ccc(NC(=S)NC(=O)C3CC3)cc2)CC1` reads 5.04% (inactive); that for `COc1ccc(C(=O)NCc2nnc(SCCOc3ccccc3)n2C)cc1`, 0.32% (inactive); that for `O=C(O)Cc1sc(-c2ccc(C(=O)O)cc2)nc1-c1ccccc1`, 10.9% (inactive). The result for `COc1cc2c(cc1OC)C(C(C)C)=NC(C)(C)C2` reads 4.08% (inactive).

For the molecule `Cc1scc(C(=O)NNC(=S)NCc2ccccc2)c1C`, the activation was -7.7% (inactive). Under `N#Cc1ccsc1NC(=O)CN1CCN(S(=O)(=O)c2cc(Cl)ccc2Cl)CC1` stands 0.56% (inactive); under `O=C(NCc1ccco1)c1cc(-c2cccnc2)nc2ccc(Cl)cc12`, 8.92% (inactive); under `COc1cccc(-n2c(=O)c3c(C)c(C(=O)N(C)C)sc3n(CC(=O)NCCc3ccc(OC)c(OC)c3)c2=O)c1`, 9.15% (inactive). Under `N#Cc1c(-c2ccc(F)cc2)cc(C2CC2)nc1SCC(=O)c1cccs1` stands 1.68% (inactive); under `CS(=O)(=O)N1CCc2cc(C(=O)Nc3ccccc3)ccc21`, -4.48% (inactive).

Regarding `C=C(C)C1CC=C(C)/C(=N/NC(=O)CCCNc2cccc(C)c2)C1` (centres undefined), the activation is 3.8% (inactive).

As for `Cc1cc(C(F)(F)F)n2ncc(-c3ccccc3)c2n1`, the activation is 6.32% (inactive).

As to `O=C(Nn1cnnc1)c1ccc([N+](=O)[O-])cc1`, the activation was 8.86% (inactive). As to `COc1cc(OC)nc(N/N=C(\c2ccccc2)c2ccncc2)n1`, the activation was -0.95% (inactive). Under `Cc1ccc(C(=O)COC(=O)CCN2C(=O)C3C4CC(C(Br)C4Br)C3C2=O)cc1` (centres undefined) stands 3.47% (inactive); under `CCc1ccc(NC(=O)C(C)OC(=O)/C=C/c2cccc([N+](=O)[O-])c2)cc1` (centres undefined), 2.51% (inactive); under `CCOC(=O)c1[nH]ncc1CN1CCCC(C(=O)c2ccc(OC)cc2C)C1` (centres undefined), -2.32% (inactive). Under `CCN(CCCNC(=O)CSc1cc(=O)n(C)c2cc(Cl)ccc12)Cc1ccccc1` stands 26.1% (active); under `Cn1c(-c2sccc2OCc2cccc(C(F)(F)F)c2)n[nH]c1=S`, 3.72% (inactive). Under `N#Cc1c(N)nc2c(c1N)CC(C(F)(F)F)O2` (centres undefined) stands 2.19% (inactive). In the case of `O=C(O)Cc1sc(-c2ccccc2)nc1-c1cccs1`, the activation is 34.7% (active). With `COc1cc(/C=C(/NC(=O)c2ccc(Cl)cc2Cl)C(=O)O)cc(OC)c1OC`, the activation was 11.2% (inactive). The result for `COC(C(=O)Nc1ccc(S(=O)(=O)Nc2ccc(C)c(C)c2)cc1)c1ccccc1` (centres undefined) reads -10.9% (inactive); that for `CC(C)CNC(=O)COC(=O)c1ccccc1OCC(=O)Nc1ccc(Br)cc1`, 23.8% (active).

As to `CCOc1ccc(CCNC(=O)CSc2cc(=O)n(C)c3ccc(Cl)cc23)cc1OCC`, the activation is 18.7% (inactive). With `CCC(C)(C)NC(=O)C(c1cccc(OC)c1OC)N(CC(C)C)C(=O)CCC(=O)Nc1cc(C)on1` (centres undefined), the activation is 7.07% (inactive). The result for `Cc1c(Cc2ccccc2)c(=O)oc2cc(OCC(N)=O)ccc12` reads 4.43% (inactive). Under `CC(C)(C)C(=O)NC(NC(=S)Nc1ccc(S(N)(=O)=O)cc1)C(Cl)(Cl)Cl` (centres undefined) stands -5.23% (inactive).

As to `CCn1c(=O)cc(SCC(=O)NCCC2=CCCCC2)c2ccccc21`, the activation was 16.9% (inactive).

On to `CCSc1ccccc1C(=O)Nc1ccc2c(c1)OCO2`, for which the activation was 2.54% (inactive).

For `O=C(Nc1ccc2cn[nH]c2c1)c1ccc(S(=O)(=O)N2CCOCC2)cc1`, the activation was 3.19% (inactive). On to `Cn1c(CO)cnc1SCc1ccccc1`, for which the activation is 5.35% (inactive). On to `O=C(N/N=C/c1ccc2c(c1)OCO2)C(=O)N1CCCC1`, for which the activation is -5.72% (inactive). Under `CCCOc1ccc(C2C(C(=O)c3ccc(C)o3)=C(O)C(=O)N2CCCn2ccnc2)cc1` (centres undefined) stands 22.1% (active); under `COc1ccc(CSc2nc(N3CCOCC3)c3c(c2C#N)CC(C)(C)OC3)cc1`, -5.06% (inactive); under `COc1ccc(NC(=O)CN(C)CC(=O)Nc2cccc(C(F)(F)F)c2)cc1`, -2.86% (inactive). With `CN(C)CCOc1ccc(Cl)cc1C(C)(C)C`, the activation is 3.96% (inactive). Under `Cc1cccc(-c2ncc(CN3CCC(CO)(CCCc4ccccc4)CC3)cn2)c1` stands 5% (inactive). Regarding `Cn1c(-c2sc3cc(C(F)(F)F)cnc3c2-c2ccccc2)n[nH]c1=S`, the activation is 49.1% (active). Under `COc1ccc2c(Cl)c(C(=O)NCc3ccco3)sc2c1` stands 4.82% (inactive); under `COc1ccc(-c2nnco2)cc1OC`, -1.39% (inactive). The result for `O=C(Nc1ccncc1)c1ccccc1[N+](=O)[O-]` reads -0.46% (inactive).

For the molecule `CC(=O)c1ccc(S(=O)(=O)N2CCN(c3nc4c(C)c(C)ccc4cc3C#N)CC2)cc1`, the activation is 32% (active). The result for `Cc1nc2ccccc2n1CC(=O)N/N=C/c1cccnc1` reads 2.27% (inactive).

`CC(=O)c1sc2nc(SCC(=O)N3CCCCC3)[nH]c(=O)c2c1C`: the activation was 27.8% (active). Under `CC(=O)NC(Cc1ccc(F)c(F)c1)C(=O)NC1CCN(C(=O)c2ccc(C)cc2)CC1` (centres undefined) stands -0.89% (inactive); under `CCOC(=O)c1c(NC(=O)CNC2CCCc3ccccc32)sc(C(N)=O)c1C` (centres undefined), 19.8% (inactive). Under `CCn1cc(CNC(=O)c2cc([N+](=O)[O-])c(C)c([N+](=O)[O-])c2)cn1` stands -6.4% (inactive). Take `O=C1CN(C(=O)CN2C(=O)NC3(CCCCC3)C2=O)c2ccccc2N1`: the activation was -3.02% (inactive). The result for `COc1cc2c(cc1OC)C(Nc1ccc(S(N)(=O)=O)cc1)=NC(C)(C)C2` reads 77.9% (active); that for `COCC(=O)Nc1ccc(Br)cc1`, 0.8% (inactive); that for `CCC(=O)OCCNc1nc(-c2ccccc2)nc2ccccc12`, 0.25% (inactive).

Take `CC(C(=O)N=Nc1c(O)n(C)c2ccc(Br)cc12)n1cnc2ccccc2c1=O` (centres undefined): the activation was 2.86% (inactive). Under `O=C(NCc1nnc(SCC(=O)N2CCC(Cc3ccccc3)CC2)o1)c1ccco1` stands 0.71% (inactive). Under `CC(=O)Nc1ccc(S(=O)(=O)NC(C)C(=O)OCC(=O)NC2CCCC2)cc1` (centres undefined) stands -3.44% (inactive). Under `CCOC(=O)N1CCC(=NNC(N)=O)CC1` stands 3.39% (inactive). For `O=C(Nc1ccc(N2CCN(C(=O)C3CC3)CC2)cc1)c1cccs1`, the activation was 4.68% (inactive). The result for `O=C(Cc1ccc(Br)cc1)N1CCN(c2ccccn2)CC1` reads 4.3% (inactive); that for `O=C(Cn1cc(C(=O)c2cccs2)c2ccccc21)NCc1cccs1`, -4.53% (inactive); that for `Oc1oc(-c2ccccc2Br)nc1/C=N/c1ccccn1`, 7.3% (inactive). Under `Cc1nc(-c2ccccc2)sc1-c1nc(-c2ccccc2)ncc1S(=O)(=O)c1ccccc1` stands 30% (active). Under `O=C(Cc1ccccc1)N1CCN(S(=O)(=O)c2ccc([N+](=O)[O-])cc2)CC1` stands 7.91% (inactive).

`CC1=C(C)C(=O)OC(C(C)C2CCC3C4CC=C5CC(OC6OC(COC7OC(CO)C(O)C(O)C7O)C(O)C(O)C6O)CC(O)C5(C)C4CCC23C)C1` (centres undefined): the activation is -5.38% (inactive).

For `CSc1c(SCc2ccccc2)cnn(Cc2ccccc2)c1=O`, the activation was 28% (active). Under `CSc1ccccc1C(=O)NCc1ccccc1` stands -5.42% (inactive); under `CCOC(=O)c1ccc(NC(=S)N2CCCC2)cc1`, -1% (inactive). The result for `Cc1nc2ccccc2cc1OCc1ccc(F)cc1` reads 4.89% (inactive).
